Several values for one entry are separate records, joined by “and”; a condition that tells them apart may be missing. Equal entries are not always repeated. Where a structure was tested more than once in an assay, its records may differ in their call. Activity calls are given as the source filed them. How the source made its calls: active means hit-call score of the fitted dose curve at least 0.9, where 1 is the maximum; inactive means score below 0.9.
Tests used:
[1] = read-out: Macrophage colony-stimulating factor (MCSF), CSF1 (gene 1435); assay: BSK_hDFCGF_MCSF: BioMAP Diversity Plus: hDFCGF Assay for Macrophage colony-stimulating factor (MCSF) Biomarker Activity (AID 2283060); conditions: primary human foreskin fibroblasts; actives raise or lower the signal
Summary of the method: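 fibroblasts (human foreskin, primary), 24 h post-dose; M-CSF by ELISA; bidirectional fit, DMSO = baseline.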

[2] = BSK_hDFCGF_SRB: Viability Assessment in the BioMAP Diversity Plus: hDFCGF Assay (AID 2283061); conditions: primary human foreskin fibroblasts;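 further: cells exposed to compound for 24 h before the read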
Summary of the method: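 SRB-based viability read on primary human skin fibroblasts at 24 h: TCA fixation, 0.1% dye, 560 nm. Gain or loss of signal is fitted against the DMSO negative control.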

[3] = read-out: TIMP metallopeptidase inhibitor 1 (TIMP1), TIMP1 (gene 7076); assay: BSK_hDFCGF_TIMP1: BioMAP Diversity Plus: hDFCGF Assay for TIMP metallopeptidase inhibitor 1 (TIMP1) Biomarker Activity (AID 2283062); conditions: primary human foreskin fibroblasts; actives raise or lower the signal
Summary of the method: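 Bidirectional curve fitting against DMSO baseline yielded this endpoint, based on ELISA detection of TIMP-1 in primary human foreskin fibroblasts exposed to compound for 24 h.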

[4] = read-out: Monokine induced gamma interferon (MIG), CXCL9 (gene 4283); assay: BSK_hDFCGF_MIG: BioMAP Diversity Plus: hDFCGF Assay for Monokine induced gamma interferon (MIG) Biomarker Activity (AID 2283063); conditions: primary human foreskin fibroblasts; actives raise or lower the signal
Summary of the method: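 Endpoint derived by bidirectional fitting relative to DMSO; MIG quantified via ELISA in primary human foreskin fibroblasts harvested 24 h after dosing.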

[5] = read-out: Matrix Metallopeptidase 1 (MMP1), MMP1 (gene 4312); assay: BSK_hDFCGF_MMP1: BioMAP Diversity Plus: hDFCGF Assay for Matrix Metallopeptidase 1 (MMP1) Biomarker Activity (AID 2283064); conditions: primary human foreskin fibroblasts; actives raise or lower the signal
Summary of the method: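 Primary human foreskin fibroblasts in the hDFCGF system were dosed with test chemical, and MMP1 was measured by ELISA 24 h later. Values come from bidirectional curve fitting against the DMSO baseline.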

[6] = read-out: Vascular cell adhesion molecule 1 (VCAM1), VCAM1 (gene 7412); assay: BSK_hDFCGF_VCAM1: BioMAP Diversity Plus: hDFCGF Assay for Vascular cell adhesion molecule 1 (VCAM1) Biomarker Activity (AID 2283065); conditions: primary human foreskin fibroblasts; actives raise or lower the signal;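 on AC50: VCAM-1 protein level quantified by ELISA after 24 h chemical exposure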
Summary of the method: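 Measured after 24 h chemical treatment of primary human skin fibroblasts, VCAM-1 was detected by ELISA and concentration-response analysed in both directions versus DMSO vehicle.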

[7] = read-out: Plasminogen activator inhibitor-1 (PAI1), SERPINE1 (gene 5054); assay: BSK_hDFCGF_PAI1: BioMAP Diversity Plus: hDFCGF Assay for Plasminogen activator inhibitor-1 (PAI1) Biomarker Activity (AID 2283066); conditions: primary human foreskin fibroblasts; actives raise or lower the signal
Summary of the method: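 Human foreskin fibroblast primary cells, 24 h chemical exposure; PAI-1 measured by ELISA. Bidirectional fitting relative to DMSO; parallel cultures stained with SRB for total protein to flag overt cytotoxicity.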

[8] = read-out: Intercellular Adhesion Molecule 1 (ICAM1), ICAM1 (gene 3383); assay: BSK_KF3CT_ICAM1: BioMAP Diversity Plus: KF3CT Assay for Intercellular Adhesion Molecule 1 (ICAM1) Biomarker Activity (AID 2283067); conditions: primary human keratinocytes with fibroblasts; actives raise or lower the signal
Summary of the method: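 Bidirectional curve fitting against a DMSO baseline was applied to ICAM-1 ELISA signal from primary human skin co-cultures harvested 24 h after treatment, with SRB staining of parallel wells for overt cytotoxicity.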

[9] = read-out: Interferon-gamma inducible Protein 10 (IP10), CXCL10 (gene 3627); assay: BSK_KF3CT_IP10: BioMAP Diversity Plus: KF3CT Assay for Interferon-gamma inducible Protein 10 (IP10) Biomarker Activity (AID 2283068); conditions: primary human keratinocytes with fibroblasts; actives raise or lower the signal
Summary of the method: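 Human keratinocyte plus foreskin fibroblast primary co-culture exposed to test chemical for 24 h; IP-10 measured by ELISA. Concentration-response fitted bidirectionally against DMSO control as baseline.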

[10] = BSK_KF3CT_SRB: Viability Assessment in the BioMAP Diversity Plus: KF3CT Assay (AID 2283069); conditions: primary human keratinocytes with fibroblasts;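 further: total protein by sulforhodamine B staining as a cytotoxicity measure; read 24 h after compound addition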
Summary of the method: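 Human primary keratinocyte plus foreskin fibroblast co-culture exposed to chemicals for 24 h. Total protein measured by 0.1% sulforhodamine B staining after 10% TCA fixation, read at 560 nm; bidirectional fitting versus DMSO baseline.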

[11] = read-out: TIMP metallopeptidase inhibitor 2 (TIMP2), TIMP2 (gene 7077); assay: BSK_KF3CT_TIMP2: BioMAP Diversity Plus: KF3CT Assay for TIMP metallopeptidase inhibitor 2 (TIMP2) Biomarker Activity (AID 2283071); conditions: primary human keratinocytes with fibroblasts; actives raise or lower the signal
Summary of the method: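 Co-culture of human primary keratinocytes and foreskin fibroblasts, measured 24 h after chemical dosing. TIMP-2 quantified by ELISA and fitted in both directions relative to DMSO. Cytotoxicity checked in parallel cultures by SRB total-protein staining.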

[12] = read-out: C-C motif chemokine 2 (Homo sapiens) (UniProt P13500); assay: BSK_KF3CT_MCP1: BioMAP Diversity Plus: KF3CT Assay for Monocyte Chemoattractant Protein 1 (MCP1/CCL2) Biomarker Activity (AID 2283073); conditions: primary human keratinocytes with fibroblasts; actives raise or lower the signal
Summary of the method: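 Biomarker MCP-1 is measured by ELISA in primary human keratinocytes co-cultured with foreskin fibroblasts, 24 h after chemical treatment; DMSO serves as the negative control and activity baseline.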

[13] = read-out: Matrix Metallopeptidase 9 (MMP9), MMP9 (gene 4318); assay: BSK_KF3CT_MMP9: BioMAP Diversity Plus: KF3CT Assay for Matrix Metallopeptidase 9 (MMP9) Biomarker Activity (AID 2283074); conditions: primary human keratinocytes with fibroblasts; actives raise or lower the signal;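 on AC50: MMP9 protein level quantified by ELISA in the co-culture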
Summary of the method: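 Keratinocyte plus foreskin fibroblast human primary skin co-culture was dosed with chemical and MMP-9 was quantified by ELISA 24 h later. Bidirectional curve fitting used DMSO as negative control and activity baseline.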

[14] = read-out: urokinase plasminogen activator (uPA), PLAU (gene 5328); assay: BSK_KF3CT_uPA: BioMAP Diversity Plus: KF3CT Assay for urokinase plasminogen activator (uPA) Biomarker Activity (AID 2283075); conditions: primary human keratinocytes with fibroblasts; actives raise or lower the signal
Summary of the method: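 Human keratinocyte plus foreskin fibroblast primary co-culture exposed to chemical for 24 h. uPA levels were quantified by ELISA, and activity was fitted bidirectionally against a DMSO negative-control baseline.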

[15] = read-out: CD40, CD40 (gene 958); assay: BSK_LPS_CD40: BioMAP Diversity Plus: LPS Assay for CD40 Biomarker Activity (AID 2283076); conditions: primary human HUVEC with PBMC; actives raise or lower the signal
Summary of the method: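 Using a multiplexed primary human co-culture (umbilical vein endothelium plus PBMC), CD40 was read by ELISA 24 h after dosing, with cytotoxicity tracked by sulforhodamine B staining of parallel cultures and activity fitted bidirectionally versus DMSO.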

[16] = read-out: E-selectin (Homo sapiens) (UniProt P16581); assay: BSK_LPS_Eselectin: BioMAP Diversity Plus: LPS Assay for Eselectin Biomarker Activity (AID 2283077); conditions: primary human HUVEC with PBMC; actives raise or lower the signal
Summary of the method: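 Dose chemical onto LPS-driven HUVEC/PBMC co-culture; after 24 h, run ELISA for E-selectin; fit up- and down-going responses relative to DMSO control.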

[17] = BSK_LPS_SRB: Viability Assessment in the BioMAP Diversity Plus: LPS Assay (AID 2283079); conditions: primary human HUVEC with PBMC;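 further: total protein by sulforhodamine B absorbance as a cytotoxicity measure; measured one day after compound addition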
Summary of the method: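 Cytotoxicity endpoint in human endothelial–PBMC co-culture: 24 h exposure, then SRB (0.1%) staining, 560 nm read.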

[18] = read-out: Transforming growth factor beta 1 (TGFb1), TGFB1 (gene 7040); assay: BSK_KF3CT_TGFb1: BioMAP Diversity Plus: KF3CT Assay for Transforming growth factor beta 1 (TGFb1) Biomarker Activity (AID 2283072); conditions: primary human keratinocytes with fibroblasts; actives raise or lower the signal
Summary of the method: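 Human keratinocyte/foreskin fibroblast co-culture; TGF-b1 measured by ELISA 24 h after dosing, fitted bidirectionally versus DMSO. Cytotoxicity checked in parallel cultures by total protein (SRB staining, 560 nm).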

[19] = read-out: Interleukin-8 (IL8), CXCL8 (gene 3576); assay: BSK_LPS_IL8: BioMAP Diversity Plus: LPS Assay for Interleukin-8 (IL8) Biomarker Activity (AID 2283078); conditions: primary human HUVEC with PBMC; actives raise or lower the signal
Summary of the method: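 In this LPS system, chemical-treated human umbilical vein endothelium/PBMC co-cultures were harvested at 24 h for IL-8 ELISA.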

[20] = read-out: Interleukin-1 alpha (IL1a), IL1A (gene 3552); assay: BSK_KF3CT_IL1a: BioMAP Diversity Plus: KF3CT Assay for Interleukin-1 alpha (IL1a) Biomarker Activity (AID 2283070); conditions: primary human keratinocytes with fibroblasts; actives raise or lower the signal
Summary of the method: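 Human keratinocyte plus foreskin fibroblast primary co-culture, sampled 24 h after chemical dosing. IL-1a measured by ELISA; responses fitted bidirectionally against DMSO baseline (negative control), so gain or loss of signal both count.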

Measured: AC50

Sequence of E-selectin (Homo sapiens) (P16581 whole entry, looked up): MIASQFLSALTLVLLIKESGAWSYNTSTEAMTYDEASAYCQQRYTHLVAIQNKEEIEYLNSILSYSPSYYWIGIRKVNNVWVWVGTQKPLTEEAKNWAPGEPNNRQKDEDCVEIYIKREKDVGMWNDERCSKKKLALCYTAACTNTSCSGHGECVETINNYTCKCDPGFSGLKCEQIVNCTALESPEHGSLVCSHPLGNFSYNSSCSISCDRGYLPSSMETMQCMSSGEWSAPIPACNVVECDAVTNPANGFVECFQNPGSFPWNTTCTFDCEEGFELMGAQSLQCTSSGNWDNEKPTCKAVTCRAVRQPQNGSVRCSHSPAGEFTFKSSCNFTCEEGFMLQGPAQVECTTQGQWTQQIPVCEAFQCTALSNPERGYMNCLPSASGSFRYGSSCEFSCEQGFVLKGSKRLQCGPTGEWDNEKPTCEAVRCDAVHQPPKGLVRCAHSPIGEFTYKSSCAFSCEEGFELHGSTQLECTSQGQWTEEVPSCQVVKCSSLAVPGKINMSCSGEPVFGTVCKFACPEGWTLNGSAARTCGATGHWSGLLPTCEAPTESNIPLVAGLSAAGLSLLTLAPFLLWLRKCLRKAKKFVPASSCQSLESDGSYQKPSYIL

FC(F)(F)C(F)(F)C(F)(F)C(F)(F)C(F)(F)C(F)(F)CCS
not listed: [18] | [19] | [20]
inactive: all other assays above

NC(=O)C(F)(F)C(F)(F)C(F)(F)C(F)(F)F
not listed: [9] | [18] | [19] | [20]
inactive: all other assays above

CO[Si](OC)(c1ccccc1)c1ccccc1
active: [1] 32.5 µM | [2] 36 µM | [10] 32.6 µM | [11] 30.9 µM | [18] 30.1 µM | [12] 31.6 µM | [13] 31.3 µM | [14] 28.9 µM
not listed: [9] | [19] | [20]
inactive: all other assays above

OCCCC(F)(F)C(F)(F)C(F)(F)C(F)(F)C(F)(F)C(F)(F)C(F)(F)F
active: [1] 15.6 µM and 16.6 µM | [2] 18.3 µM and 17.2 µM | [3] 14.6 µM and 14.4 µM | [4] 16.3 µM and 14.6 µM | [5] 13 µM and 15 µM | [6] 11 µM and 9.2 µM | [7] 15.3 µM and 14.9 µM | [8] 28.3 µM and 47.3 µM | [10] 24.2 µM and 49 µM | [11] 14.7 µM and 37 µM | [12] 27.3 µM and 42.9 µM | [13] 20 µM and 45 µM | [14] 22.8 µM and 47.2 µM | [15] 45.6 µM and 45.1 µM | [16] 50.6 µM and 43.6 µM | [17] 54 µM and 46.2 µM

CCCCCCCCCCCCCCCC[N+](C)(C)Cc1ccccc1
active: [1] 1.97 µM | [2] 5.13 µM | [3] 1.71 µM | [4] 3.62 µM | [5] 4.17 µM | [6] 1.91 µM | [7] 1.52 µM | [8] 6.06 µM | [10] 5.1 µM | [11] 1.9 µM | [18] 1.02 µM | [12] 3.15 µM | [13] 1.76 µM | [14] 2.39 µM | [15] 13 µM | [16] 4.01 µM | [19] 5.25 µM | [17] 5.2 µM

FC(F)(F)C(F)(F)CNCC(F)(F)C(F)(F)F
not listed: [9] | [18] | [19]
inactive: all other assays above

C=CC(=O)OCC(F)(F)C(F)(F)C(F)(F)C(F)(F)COC(=O)C=C
active: [1] 5.29 µM and 5.49 µM | [2] 8.52 µM and 8.25 µM | [3] 8.88 µM and 9.2 µM | [4] 3.49 µM and 3.32 µM | [5] 17.1 µM and 17.3 µM | [6] 3.41 µM and 3.27 µM | [7] 8.89 µM and 8.86 µM | [8] 23 µM and 24.1 µM | [10] 41.7 µM and 43.2 µM | [11] 25.7 µM and 33.3 µM | [12] 10.9 µM and 15.4 µM | [13] 30.9 µM and 21.6 µM | [14] 33.8 µM and 37 µM | [15] 12.2 µM and 18.5 µM | [16] 17.3 µM and 17.6 µM | [19] 19.2 µM and 16.7 µM | [17] 45.3 µM and 43.4 µM

CCO[Si](CCC(F)(F)C(F)(F)C(F)(F)C(F)(F)C(F)(F)C(F)(F)F)(OCC)OCC
active: [15] 1.4 µM
inactive: [1] | [2] | [3] | [4] | [5] | [6] | [7] | [8] | [10] | [20] | [11] | [12] | [13] | [14] | [15] | [16] | [17]

CCCCCCCOC(=O)c1ccccc1C(=O)OCCCCCCC
not listed: [9] | [19] | [20]
inactive: all other assays above

FC(F)(F)C(F)(F)C(F)(F)C(F)(F)C(F)(F)C(F)(F)C(F)(F)Br
not listed: [18] | [19] | [20]
inactive: all other assays above

O=S(=O)(O)C(F)(F)C(F)(F)C(F)(F)C(F)(F)C(F)(F)C(F)(F)C(F)(F)F
not listed: [18] | [19] | [20]
inactive: all other assays above

CS(C)(=O)=O
not listed: [9] | [20]
inactive: all other assays above

OCC(F)(F)C(F)(F)C(F)(F)F
not listed: [18] | [20]
inactive: all other assays above

Reference: PubChem BioAssay (EPA / NIEHS)
